# ± gives the standard deviation.
# How the values were obtained:
# [1] = tested on: MILI (PIWIL2) piRISC loaded with L1MC piRNA (26 nt); assay: pre-steady-state target cleavage rate (min^-1); guide: L1MC piRNA 5'p-UAACUAAAUACUAUGCAAGCUGUAGG; higher = faster piRNA-guided slicing of the target;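 also: 1 nM active piRISC with 0.1 nM target library at 33 °C single turnover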
# In short: (§1)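 For Cleave-'n-Seq, a transcribed, DNA-blocked target RNA library […] met 1 nM active affinity-purified piRISC with one synthetic guide at 33 °C for 0–8 or 0–960 min in HEPES–potassium acetate buffer, with or without 500 nM GTSF1 partner protein. Uncleaved targets were sequenced and normalised to depth and weakly complementary targets, with three trials pooled and k3 capped at 0.0001 min^-1. A burst-and-steady-state fit supplied the pre-steady-state cleavage rate.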
# [2] = tested on: EfPiwi piRISC loaded with L1MC piRNA (26 nt); assay: pre-steady-state target cleavage rate (min^-1); auxiliary factor: 500 nM Ephydatia muelleri Gtsf1; guide: L1MC piRNA 5'p-UAACUAAAUACUAUGCAAGCUGUAGG; MIWI and MILI are mouse PIWI proteins and EfPiwi is from a freshwater sponge; tags in brackets are library labels; higher = faster piRNA-guided slicing of the target
# In short: as §1
# [3] = auxiliary factor: 500 nM mouse GTSF1
# [4] = auxiliary factor: none (no GTSF1)
Sequence,"pre-steady-state target cleavage rate [1, 3]","pre-steady-state target cleavage rate [1, 4]",pre-steady-state target cleavage rate [2]
UCCUGCUACAGUUGCAUAGUAUUUAGUUA,0.256 ± 0.019,0.0103 ± 0.0022,0.0766 ± 0.022
UCCUGCUACAGCAUGCAUAGUAAUUAGUUA,0.225 ± 0.022,0.00692 ± 0.0027,0.007 ± 0.0024
UCCUGGAUGUGCUUGCAUAGUAUUUGGUUA,0.131 ± 0.013,0.01 ± 0.0034,0.00579 ± 0.003
UCCUGGAACAGCUUGCAUAGUAUUUAGUGUA,0.231 ± 0.018,0.00523 ± 0.0026,0.00557 ± 0.0021
UCCUGGAACAGCUUUCAUAGUAUUUAGUUA,0.197 ± 0.021,0.00688 ± 0.0024,0.00631 ± 0.0025
UCCUGCUACACUUGCAUAGUAUUUAGUUA,0.268 ± 0.021,0.00611 ± 0.0023,0.00903 ± 0.0027
UCCUGCUACAGCUUGGAUAGUAUUUAGUAA,0.214 ± 0.032,0.00334 ± 0.0025,0.00465 ± 0.0017
UCCUGGAUCUGCUUGCAUAGUAUUUAGUUA,0.229 ± 0.016,0.00944 ± 0.002,0.116 ± 0.023
UCCUCCUUCAGCUUGCAUAGUAUAUAGUUA,0.216 ± 0.022,0.00364 ± 0.0025,0.0124 ± 0.0058
UCCUGGAUCAGCUUGCAUAGUAUUUAGUAUA,0.233 ± 0.021,0.00809 ± 0.0032,0.0115 ± 0.0043
UCCUCCUACACCUUGCUUAGUAUUUAGUUA,0.193 ± 0.022,0.00665 ± 0.0019,0.00914 ± 0.0039
UCCUGGAUGUCCUUGCAUAGUAUUUAGUUC [g2:g19:cont:t1C],0.0893 ± 0.011,0.00931 ± 0.0026,0.00867 ± 0.0028
UCCUCCUACAGCUUGUAUAGUAUUUAGUUA,0.305 ± 0.018,0.00822 ± 0.0025,0.143 ± 0.033
UCCUGCUACAGUUUGCAUAGUAUUUAGUUA,0.296 ± 0.015,0.0106 ± 0.0023,0.0365 ± 0.011
UCCUGCUACACCUUGGAUAGUAUUUAGUUA,0.122 ± 0.021,0.00552 ± 0.0022,0.00538 ± 0.0021
UCCUGGAUGUGCUUGCAUAGUAUUGUAGUUA,0.0838 ± 0.018,0.0048 ± 0.0032,0.00579 ± 0.0041
UCCUGCUACAGCUGUGCAUAGUAUUUAGUUA,0.263 ± 0.025,0.0081 ± 0.0032,0.00927 ± 0.0026
UCCUGGUACAGCUUGCAUAGUACUUAGUUA,0.187 ± 0.029,0.00401 ± 0.0032,0.00275 ± 0.0022
UCCUCCUACAGCUUGCAUAGUGUUUAGUUA,0.211 ± 0.017,0.00543 ± 0.0025,0.0149 ± 0.0041

# — the supplement of paper PMC10338343
